# Source: PubChem
# An excerpt weighted towards active compounds, which were near 1.4% of everything screened.
# OPRM1-OPRD1 ag – agonists of human mu-delta opioid receptor heterodimerization; P35372+P41143; cells, OPRM1-OPRD1 heterodimerization, luminescence; activation, % at 9.3 µM; 340,000 compounds, 0.3% hits; in the data active = activation above about 18%;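 note: 0% = vehicle-treated cells and 100% = reference agonist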
# MOR-DOR inv ag – inverse agonist of human OPRM1-OPRD1 heterodimerization; 340,000 compounds, 0.21% hits; cell-based MOR-DOR heterodimer luminescence, inverse agonism; inhibition, % at 9.3 µM; in the data active = inhibition above about 22%, passing the limit was not always enough;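 note: 0% = cells with DMSO and 100% = wells without cells with DMSO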
# pCIP destab – p/CIP protein destabilization; Q05BA5; F442A p/CIP-EGFP cells, EGFP fluorescence, 16 h; decrease of EGFP signal, % at 10 µM; 290,000 compounds, 0.01% hits; AID 1984;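 active = EGFP signal decrease of at least 30% at 10 µM or well 3 SD below plate mean, unless failing retest; inactive = the rest, including hits failing retest or dose response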
# MIN6 prolif – induces beta-cell replication in MIN6 cells; MIN6 cells proliferation, ATPlite luminescence, 48 h; cells starved in 0.2% serum; 100% = growth in 10% serum; proliferation, % at 10 µM; 330,000 compounds, 0.29% hits;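 active = compounds whose signal lies at least 3.5 SD above the mean of all wells on their plate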;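 note: 0% = DMSO-treated cells in low-serum medium and 100% = 10% serum control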
# HTR5A inv ag – counter-screen for OPRM1-OPRD1 inverse agonists: human HTR5A inverse agonism; P47898; HTR5A cell line, luminescence; inhibition, % at 9.3 µM; 340,000 compounds, 0.083% hits; in the data active = inhibition mostly above about 23%, no sharp cut-off; inactive = mostly below about 18%;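 note: 0% = cells with DMSO and 100% = no-cell wells with DMSO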
# HTR5A ag ctr – counter-screen for OPRM1-OPRD1 agonists: human HTR5A agonism; P47898; HTR5A agonist assay, luminescence, cell-based; activation, % at 9.3 µM; 340,000 compounds, 0.61% hits; AID 504692; in the data active = activation mostly above about 9.5%, no sharp cut-off; inactive = mostly below about 7.6%;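 note: 0% = cells with vehicle only and 100% = reference agonist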
# * hit, by the source's call; i = inactive; . = not tested or not shown.
SMILES,OPRM1-OPRD1 ag,MOR-DOR inv ag,pCIP destab,MIN6 prolif,HTR5A inv ag,HTR5A ag ctr
Cc1cc(Br)ccc1NC(=O)CN(C)C(=O)CSCc1ccccc1,0,-2,.,-4,-11,4
CCOC(=O)[C@H]1[C@H]2COc3ccc(Br)cc3[C@@H]2N2C(=O)CN(Cc3ccco3)C(=O)[C@@]12C,-1,8,.,-3,19,-5
CN1/C(=C\C(=O)COc2ccc3c(c2)OCO3)C(C)(C)c2ccccc21,3,-18,-13,-4,18,14*
C[C@H](CO)N1C[C@H](C)[C@@H](CN(C)Cc2ccc3c(c2)OCO3)Oc2ccc(NS(C)(=O)=O)cc2C1=O,-3,18,.,2,3,2
CC1Nc2ncnc(N3CCN(c4ccccc4)CC3)c2N(Cc2ccccc2)C1=O (stereo unspecified),-8,38,.,5,22,-6
FC(F)(F)c1cnc(NNC(=S)Nc2ccc(Cl)cc2)c(Cl)c1,-10,49*,-6,-6,49*,-10
CC1=C(C(=O)OC2CCCCC2)C(c2ccc(F)cc2)NC(=O)N1 (stereo unspecified),1,-4,-12,-3,1,0
O=C(Nc1ccc(-c2noc(COc3ccccc3Cl)n2)cc1)c1ccco1,3,-11,12,-2,-21,12*
Cc1cc(C)n(C(=O)/C(C#N)=N/Nc2cc(Cl)cc(Cl)c2)n1,6,-30,-14,-6,9,10*
Cc1ccc2nc(-c3ccccc3)cc(C(=O)Nc3cccnc3)c2c1,8,-30,.,-1,-27,13*
OCCCN=C1CCCc2c1[nH]c1ccc(Cl)cc21,0,2,2,-3,-11,5
O=C(O)CCc1ccc(-c2ccccc2)n1Cc1ccco1,0,-1,3,1,-7,9.7*
CC(C)(C)OC(=O)N1CCCC(C(=O)Nc2ccc(C(=O)NCCc3ccccc3)cc2)C1 (stereo unspecified),-4,20,.,.,-16,4
O=C(Nc1ccccc1F)c1ccc(Br)o1,-3,16,1,2,13,13*
COc1cc(/C=C2\SC(=S)N(C(C(=O)O)c3ccccc3)C2=O)ccc1O (stereo unspecified),-3,17,-130,-1,20,-7
CN(C)S(=O)(=O)c1cccc(NC(=O)CSc2nc3c(cc2C#N)C(=O)CC(C)(C)C3)c1,7,-37,-4,0,-49,13*
Cc1cccc(N(C)C(=O)COc2cc(=O)n(C)c3ccccc23)c1,-1,4,2,-2,-31,11*
COC(=O)c1ccccc1NC(=O)CSc1ccccc1,-1,3,4,0,-14,2
CCN(CC)S(=O)(=O)c1ccc(NC(=O)COc2c(OC)cccc2OC)cc1,0,2,-5,6,3,13*
O=C1[C@H](Oc2ccccc2)[C@@H](c2ccccc2)N1c1ccncc1,-4,18,.,.,-34,9.4*
CCn1c(=O)cc(OCC(=O)Nc2cc(C)ccn2)c2ccccc21,0,1,-10,1,-6,1
CN1CCN(C(=S)SCc2nc(N)nc(Nc3ccc(F)cc3)n2)CC1,0,3,20,-2,-29,11*
CCOC(=O)C1(CCc2ccccc2)CCN(Cc2ccc(O)cc2)CC1,7,-35,3,-3,2,-1
Cc1c(NC(=O)c2ccc3c(c2)C(=O)N(CC2CCCO2)C3=O)cccc1C(=O)O (stereo unspecified),0,3,-6,-1,-10,10*
Cc1nn(C)cc1S(=O)(=O)Nc1ccc(F)c(F)c1,-3,14,-8,-2,10,0
SMILES,OPRM1-OPRD1 ag,MOR-DOR inv ag,pCIP destab,MIN6 prolif,HTR5A inv ag,HTR5A ag ctr
CC1=C(C(=O)Nc2ccccc2)C(c2ccncc2)C(C#N)=C(SCC(=O)NC(C)C)N1 (stereo unspecified),-3,18,-7,0,12,-1
COc1ccc2[nH]cc(CCNC(C)=O)c2c1,-1,6,.,1,-10,3
Cc1nc2c(C)c(C)c(C)c(C)c2nc1C,.,.,3,5,.,.
CCOC(=O)c1ccc(N=c2sc(C(=O)OC)cc(=O)n2Cc2ccco2)cc1,0,-3,-4,-7,-3,14*
COc1cccc(N(C(=O)CCl)C(C(=O)NCCc2ccccc2)c2cccs2)c1 (stereo unspecified),68*,-362,1,.,-75,61*
CN(CC(=O)Nc1ccc(F)cc1)C(=O)COC(=O)c1cc(Br)c(Br)s1,1,-5,.,.,-5,0
COc1ccccc1NS(=O)(=O)c1cccc(-n2c(O)c(C=Nc3ccccc3C(=O)O)c3ccccc3c2=O)c1,1,-7,-10,-5,34,14*
CNC(=S)NNc1nncc2ccccc12,-2,11,2,2,-30,12*
Cc1cn(CC(=O)NCC(c2ccccc2)c2ccccc2)c(=O)[nH]c1=O,-2,7,.,.,13,-3
Clc1ccc(OCCCNCc2ccccc2)c2ccccc12,7,-30,-13,-4,-39,10*
c1ccc(CCc2cccnc2)cc1,-2,11,.,.,8,-2
CCC1=[N+](CC(=O)c2ccc(Br)cc2)CCn2c(C)ccc21,0,-1,-17,-6,-3,12*
O=S(=O)(CCN1CCOCC1)c1ccccc1,-5,22,-9,.,13,-4
CCOC(=O)C1(CC2CC2)CCN(Cc2cc(Cl)c(O)c(OC)c2)CC1,6,-29,-9,-2,-8,0
O=C(c1ccccc1)c1c2c(cc3sc4ccccc4[n+]13)-c1cccc3cccc-2c13,90*,-481,-25,.,-64,33*
CCOC(=O)c1c(-c2ccc(-c3ccccc3)cc2)csc1NC(=O)CCN1CCOCC1,0,-1,2,.,-29,11*
CCc1ccc2c(c1)cc(CN(Cc1ccco1)C(C)=O)c1nnnn12,2,-9,-4,11*,-14,6
COc1c(Cl)cc(Cl)cc1/C=N/NC(=O)c1nnn(-c2nonc2N)c1CN1CCC(C)CC1,2,-12,5,-7,-19,11*
COc1ccc2sc(N(CCCN(C)C)C(=O)c3ccc(S(=O)(=O)N4CCc5ccccc5C4)cc3)nc2c1,23*,-124,.,-7,-34,14*
CC(=O)n1cc(N(C(=O)CCl)c2ccccc2)c2ccccc21,65*,-334,-8,-4,5,57*
